Bioassay records: PubChem, National Center for Advancing Translational Sciences (NCATS)
AmpC inh detg – qHTS Inhibitors of AmpC Beta-Lactamase (assay with detergent); P00811; AmpC hydrolysis of nitrocefin, absorbance 480 nm, 0.01% Triton; Potency, µM (series often up to 114 µM), actives largely listed as inhibitors; 370,000 tested, 0.041% active; AID 485294, 2010; also: nearly all actives have a fitted effect of over 25% in size
Target sequence (P00811 whole entry, looked up): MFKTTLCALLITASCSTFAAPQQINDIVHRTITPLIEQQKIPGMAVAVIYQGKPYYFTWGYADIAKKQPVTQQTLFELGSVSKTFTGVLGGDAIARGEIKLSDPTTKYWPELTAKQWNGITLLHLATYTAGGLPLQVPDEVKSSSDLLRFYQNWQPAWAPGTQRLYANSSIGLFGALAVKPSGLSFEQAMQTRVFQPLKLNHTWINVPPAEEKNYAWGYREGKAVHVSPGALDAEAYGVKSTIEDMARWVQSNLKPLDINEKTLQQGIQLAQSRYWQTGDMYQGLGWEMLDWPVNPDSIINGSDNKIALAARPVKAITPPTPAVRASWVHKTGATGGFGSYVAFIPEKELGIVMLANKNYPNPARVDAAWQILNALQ
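20 mM phosphate pH 7.0 + 0.01% (detergent screen) or 0.0001% Triton X-100; 5.3 nM AmpC reagent; cpd preinc 15 min RT; nitrocefin (800 uM stock) to start; A480 q20 s × 4 min; Activity was normalised to no-enzyme and no-compound control wells.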
NS1 inh – qHTS Assay for Inhibitors of Influenza NS1 Protein Function; Potency, µM (doses to about 46.1 µM); 270,000 tested, 0.4% active; calls by dose curve; also: actives are rising curves; nearly all actives have a fitted effect of over 50% in size
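In this qHTS, NS1 from influenza A is expressed in budding yeast, where it slows growth. Cells are switched from glucose to 2% galactose medium (pH 6.0, -URA), treated with compound, and growth recovery is read at OD600.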
AmpC inh no detg – qHTS Inhibitors of AmpC Beta-Lactamase (assay without detergent); AID 485341, 2010; 330,000 tested, 0.52% active; Potency, µM (highest dose often 57.1 µM), most hits filed as inhibitors; AmpC nitrocefin hydrolysis, absorbance 480 nm, 0.0001% Triton; P00811; also: nearly all actives have a fitted effect of over 20% in size
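20 mM phosphate pH 7.0 + 0.01% (detergent screen) or 0.0001% Triton X-100; 5.3 nM AmpC reagent; cpd preinc 15 min RT; nitrocefin (800 uM stock) to start; A480 q20 s × 4 min; Activity was normalised to no-enzyme and no-compound control wells.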
AMA1 RON2 block – qHTS for Inhibitors of AMA1-RON; Towards Development of Antimalarial Drug Lead: Primary Screen; AlphaScreen AMA1-biotinylated RON2 peptide binding; Potency, µM (highest dose often 58.2 µM), actives largely listed as inhibitors; 360,000 tested, 0.2% active; AID 720542, 2013; also: nearly all actives have a fitted effect of over 45% in size
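AMA1 (3D7) with his tag at 25 nM final met compounds first, then biotinylated RON2 peptide at 25 nM; detection used donor plus acceptor beads, 10 µg/mL apiece, read by AlphaScreen after 30 min at room temperature.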
NS1 inh valid – Assay for Inhibitors of Influenza NS1 Protein Function: Hit Validation; influenza NS1 function cell assay, 15-point titration; shares compounds with NS1 inh; activity change, negative = inhibition, % at 32.9 µM; 1,400 tested, under 10 active; calls by dose curve
Flu PR8 replic – Assay for Inhibitors of Influenza NS1 Protein Function: Influenza virus replication assay in MDCK cells infected with virus A/PR/8/34. 95 tested, 30% active. virus titer (log TCID50), log10 TCID50 at 5 µM. MDCK infected influenza A/PR/8/34, virus titer TCID50; active compounds read low. AID 504647, 2011. shares compounds with NS1 inh; call rule not given here
Of the large screens only hits and unclear results are named; the others gave an inactive call (follow-up assays come after a bar, where shown). Hits are enriched below; roughly 0.86% of the tested compounds scored in any of these assays. Unless noted, calls follow the shape of the dose curve; as a rule, active = well fitted curve in the direction sought with a large enough effect; inconclusive = small, poorly fitted or top-dose-only effect, or another doubt; inactive = no such curve, though single readings can be large; an effect the other way counts as inactive or inconclusive.

CCOC(=O)C1(CCCc2ccccc2)CCN(C(=O)C(C)n2cncn2)CC1 (stereo not given)	none
Cc1c(C(=O)N2CCN(Cc3ccc4c(c3)OCO4)CC2)sc2ncnc(N3CCN(c4ccccc4)CC3)c12	NS1 inh 2.5µM | NS1 inh valid inconclusive
CC(=O)C1=C(c2ccc(Cl)c(Cl)c2)N(C(C)=O)n2cnnc2S1	none (no result: NS1 inh, AmpC inh no detg, AMA1 RON2 block)
CN(C)/C=C/C(=O)c1nnn(C2CCCCC2)c1NC1CCCCC1	AmpC inh detg inconclusive, NS1 inh 7.9µM | NS1 inh valid inconclusive
CCOC(=O)C1C(=O)N(C)C2(C)CC1c1ccccc1O2 (stereo not given)	none
Cc1cccc(C(=O)NCC(=O)NCCCSc2ccccc2)c1	none (no result: NS1 inh)
O=C(NCc1ccc2[nH]c3c(c2c1)CCCC3)c1ccc(S(=O)(=O)N2CCCCC2)cc1	AmpC inh detg inconclusive, NS1 inh 5.01µM | NS1 inh valid inactive
Cc1nc2ccc3nc(NC(=O)c4ccc5c(c4)OCCO5)sc3c2s1	none
O=S(=O)(c1ccc2ccccc2c1)N1CCN(C(=S)Nc2ccc(F)cc2)CC1	NS1 inh 11µM | NS1 inh valid inactive
CCOC(=O)CCCCC(=O)c1[nH]c(=O)[nH]c1CSc1nc(-c2ccccc2)c(C#N)c(=O)[nH]1	AMA1 RON2 block inconclusive
Cc1ccc(F)c([C@H]2[C@H]3C=CC[C@@H](C)[C@@H]3C(=O)N2Cc2ccccc2)c1	NS1 inh inconclusive | NS1 inh valid inconclusive | Flu PR8 replic inactive
O=C1NC(=S)S/C1=C/c1ccc(N2CCOCC2)o1	NS1 inh 7.9µM | NS1 inh valid inactive
CN(C)N1C(N)=C(C#N)C(c2cccc3ccccc23)C2=C1CC(c1ccccc1)CC2=O (stereo not given)	NS1 inh 22µM | NS1 inh valid inactive
CN1C(=O)C(c2nnc(Nc3cccc4ccccc34)s2)C2CC1(C)Oc1ccccc12 (stereo not given)	NS1 inh 11µM | NS1 inh valid inactive
COC(=O)c1[nH]c2ccc(C)cc2c1NS(=O)(=O)c1ccc(F)c(C)c1	NS1 inh 1.8µM | NS1 inh valid inactive
O=C(Cc1ccccc1)NCCN1CCCC1	AmpC inh detg inconclusive, NS1 inh 2.8µM | NS1 inh valid inactive
O=C1CSC(=S)N1N=Cc1ccc2c(c1)OCO2	none (no result: AmpC inh detg, NS1 inh, AmpC inh no detg)
NC(=O)Nn1c(CCC(=O)O)ccc1-c1ccc(F)cc1	NS1 inh inconclusive | NS1 inh valid inactive
Cc1c(NC(=O)C2CCCN2S(=O)(=O)c2ccccc2)c(=O)n(-c2ccccc2)n1C (stereo not given)	NS1 inh 7.1µM | NS1 inh valid inactive
O=C(C1=NN(c2ccccc2)C2C(=O)N(c3ccccc3Cl)C(=O)C12)c1ccccc1 (stereo not given)	NS1 inh 5.6µM | NS1 inh valid inactive | Flu PR8 replic inactive
CC(C)OCCCNC(=O)c1c(N)n(/N=C/c2ccccn2)c2nc3ccccc3nc12	NS1 inh 8.91µM | NS1 inh valid inactive
Cc1ccc(Cl)cc1NC(=O)C1CCN(C(=O)c2cnn(-c3ccccc3)c2-n2cccc2)CC1	none (no result: NS1 inh, AmpC inh no detg, AMA1 RON2 block)
Clc1ccccc1CSc1nc(NCCc2ccccc2)c2ccccc2n1	none (no result: NS1 inh, AmpC inh no detg, AMA1 RON2 block)
CC(C)(CN1CCCC1)NS(=O)(=O)c1ccc(Cl)cc1	NS1 inh inconclusive | NS1 inh valid inactive
CNC(=O)c1cc2cc(OC)ccc2n1CCN(C)C	NS1 inh 3.5µM | NS1 inh valid inactive
CCN(C(=O)C1CCCN1S(=O)(=O)c1ccc2c(c1)n(C)c(=O)c(=O)n2C)c1ccccc1 (stereo not given)	none
O=C(C[n+]1cccc(C(=O)Nc2ccccc2)c1)c1ccc([N+](=O)[O-])cc1	NS1 inh 2.51µM | NS1 inh valid inactive | Flu PR8 replic inactive
C[C@H](CO)N1C[C@H](C)[C@@H](CN(C)Cc2ccc(C(=O)O)cc2)Oc2c(NS(=O)(=O)c3cn(C)cn3)cccc2C1=O	none (no result: AmpC inh detg, NS1 inh)
CCOC(=O)c1ccc(N2CCN(c3cc(C)ccc3C)CC2)c(NC(=O)Nc2ccc(Cl)cc2)c1	none (no result: NS1 inh, AmpC inh no detg, AMA1 RON2 block)
CC1CCC(C(C)C)C(OC(=O)CSc2nc(N)cc(=O)[nH]2)C1 (stereo not given)	NS1 inh 8.9µM | NS1 inh valid inactive
Cc1ccc(OCC(=O)Nc2cccc(OCc3cc(=O)n4cccc(C)c4n3)c2)cc1C	none (no result: NS1 inh, AmpC inh no detg, AMA1 RON2 block)
COC(=O)C(NC(=O)c1ccc(F)cc1)(Nc1ncc(S(=O)(=O)c2ccc([N+](=O)[O-])cc2)s1)C(F)(F)F (stereo not given)	NS1 inh 7.94µM, AmpC inh no detg 8.91µM | NS1 inh valid inactive
Cc1nc(NC(=O)c2ccc(Cl)cc2)sc1-c1csc(Nc2cccc(F)c2)n1	AmpC inh no detg inconclusive (no result: AMA1 RON2 block)
COc1ccc(C(=O)NC(=S)Nc2ccc(N3CCCC3)cc2)cc1	AmpC inh detg inconclusive (no result: NS1 inh)
CC(=O)NS(=O)(=O)c1ccc(NC(=O)c2cc(-c3ccc(C)c(C)c3)nc3ccccc23)cc1	none
COc1cc(C(=O)NC(=S)Nc2ccc(N3CCCC3)cc2)cc(OC)c1OC	AmpC inh detg inconclusive, NS1 inh 13µM | NS1 inh valid inactive
Cc1nc2ccc(S(=O)(=O)Nc3cccc(-c4nc5cccnc5s4)c3)cc2s1	NS1 inh 11µM | NS1 inh valid inactive
CNC(=O)C[C@H]1C(=O)N(Cc2ccccc2)C[C@@H]1Cc1ccccc1	none (no result: AmpC inh detg, NS1 inh, AmpC inh no detg)
CCC(CC)NCc1ccc(OC)cc1OC	AmpC inh detg inconclusive, NS1 inh inconclusive | NS1 inh valid inactive
O=C1CCC(C(=O)N2CCCCCC2)CN1CCc1ccc(Cl)cc1 (stereo not given)	NS1 inh 2µM | NS1 inh valid inactive
CC1Cc2nc(SCC(N)=O)n(Cc3ccccc3)c(=O)c2S1 (stereo not given)	none
CCC(C)NC(=O)c1c(N)n(/N=C/c2ccccn2)c2nc3ccccc3nc12 (stereo not given)	NS1 inh 11.2µM | NS1 inh valid inconclusive
O=C(COc1ccccc1[N+](=O)[O-])N1CCN(c2ccccn2)CC1	AmpC inh detg inconclusive (no result: NS1 inh)
CCOc1cc(C(c2c(C)[nH][nH]c2=O)c2c(C)[nH][nH]c2=O)cc(Br)c1OC	none
Cc1noc(C)c1CS(=O)(=O)c1ccc([N+](=O)[O-])cc1	none
NNC(=O)CS(=O)(=O)Nc1ncccn1	none (no result: AmpC inh detg, AmpC inh no detg, AMA1 RON2 block)
COc1ccc2c(c1)CC(C(=O)Nc1cc(Cl)ccc1C)CO2 (stereo not given)	none (no result: NS1 inh, AmpC inh no detg, AMA1 RON2 block)
Cc1nc2c(ccc3nc(NC(=O)c4ccc5c(c4)OCCO5)sc32)s1	NS1 inh inconclusive | NS1 inh valid inactive
O=C(CCc1nnc2ccc(NCc3ccccc3)nn12)NC1CCCCC1	none
Cc1[nH]n(-c2ccccc2)c(=O)c1C(c1ccccc1[N+](=O)[O-])C(C#N)C#N (stereo not given)	none
